# Among all 2,500 compounds or so, about 45 (2%) were called active. This is one part of a sample in which actives are shown more often than they occur. No stated cut-off is given here; in the data, active means inhibition mostly above about 45% (no sharp cut-off); inactive means mostly below about 37%.
# Assay: anti-Giardia activity of synthetic compounds – Compounds Australia Scaffold Library subset, 24/48 h, primary screen (AID 1794835);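 on inhibition: 0% = parasite counts in DMSO vehicle wells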
# Conditions: Giardia lamblia BRIS/91/HEPU/1279 trophozoite counts, imaging, at 10 µM
# [1] = measured here: growth inhibition at 24 h, stronger effect = higher value
smiles,measurement,setting,value
COCC(=O)N1CCC(Oc2ncccc2C(=O)N(C)C)CC1,inhibition,stronger effect = higher value,4.8% (inactive)
O=C(c1ccc(F)cc1)N1CCN(c2nc3cc(Br)ccc3n3cccc23)CC1,inhibition,,inactive
COc1cc(S(=O)(=O)N2CCN=C2Cc2ccccc2)c(OC)cc1Cl,inhibition,,inactive
O=C(c1ccc2nc[nH]c2c1)N1CCN(Cc2cccc(Cl)c2)CC1,outcome,,inactive
same,inhibition,[1],6%
CCCC(=O)Nc1nnc(S(=O)(=O)N(C)Cc2ccco2)s1,inhibition,,inactive
Cc1noc2ncc(C(=O)N3CCN(CCO)CC3)cc12,inhibition,,inactive
O=C(NC1CCCCC1)c1nc(Nc2ccccc2)c2ccccc2n1,inhibition,stronger effect = higher value,73.1% (active)
same,inhibition,[1],59.6%
O=C(NC1CCCCC1)c1cc(-c2ccco2)nc2ccccc12,inhibition,stronger effect = higher value,20.8% (inactive)
same,inhibition,[1],17.2%
O=C(c1nc(Nc2ccc(F)cc2)c2ccccc2n1)N1CCCCCC1,inhibition,,inactive
CCC(OC1CCCC1)C(=O)N1CCN(c2nccn2C)CC1 (stereo not given),outcome,,inactive
same,inhibition,[1],9.4%
CC(=O)Nc1cc(C(=O)NCCCN2CCC(C)CC2)ccc1S(=O)(=O)c1ccc(Cl)cc1,inhibition,stronger effect = higher value,23.9% (inactive)
same,inhibition,[1],5%
Cc1csc(-c2cc(S(=O)(=O)N3c4ccccc4CC3C)c(C)n2C)n1 (stereo not given),inhibition,stronger effect = higher value,63.6% (active)
same,inhibition,[1],22.6%
CCCNS(=O)(=O)c1cc(-c2nc(-c3cccc(Cl)c3)cs2)n(C)c1C,inhibition,stronger effect = higher value,32.9% (inactive)
same,inhibition,[1],21.9%
Cc1nn(Cc2csc(-c3ccsc3)n2)c(C)c1S(=O)(=O)N1CCc2ccccc21,inhibition,stronger effect = higher value,7.1% (inactive)
same,inhibition,[1],12.8%
CN(Cc1ccccc1)C(=O)c1cccc2c1CCN2C(=O)Nc1ccccc1,outcome,,inactive
same,inhibition,[1],2.8%
CCc1c(C2CCN(C(=O)C3COc4ccccc4O3)CC2)noc1N (stereo not given),inhibition,,inactive
Cc1ccc(NC(=O)N2CCCC(C)(C(=O)NCc3ccc(F)cc3)C2)cc1 (stereo not given),inhibition,,inactive
COc1ccc(C(=O)Nc2cc(-c3nc(C)cs3)sc2C)cc1OC,inhibition,stronger effect = higher value,27.2% (inactive)
same,inhibition,[1],11.4%
Cc1ccc(C(=O)Nc2cc(-c3nc(C)cs3)sc2C)cc1,inhibition,stronger effect = higher value,56.1% (active)
same,inhibition,[1],28%
Cc1csc(-c2ccc(CNC(=O)c3cncc(Br)c3)cc2)n1,inhibition,,inactive
O=C(c1cc(Cl)c[nH]1)N1CCCN(Cc2cscn2)CC1,inhibition,,inactive
Cc1noc2nc(-c3ccccc3F)cc(C(=O)N3CCCC3c3nnc4ccccn34)c12 (stereo not given),inhibition,,inactive
O=C1CCCc2cc(S(=O)(=O)N3CCN(c4ccccc4)CC3)ccc2N1,inhibition,stronger effect = higher value,19.1% (inactive)
same,inhibition,[1],8.5%
CC1(c2ccco2)NC(=O)N(Cc2cn(-c3ccccc3)nc2-c2ccccc2)C1=O (stereo not given),inhibition,,inactive
Cc1cc2[nH]c(C(=O)Nc3ccccc3C)c(CN3CCOCC3)c2s1,inhibition,stronger effect = higher value,97.7% (active)
same,inhibition,[1],94.7%
COc1ccc(CNC(=O)c2[nH]c3cc(C)sc3c2CN2CCCC2)cc1,inhibition,stronger effect = higher value,35.5% (inactive)
same,inhibition,[1],10.1%
Cc1sc2cc(C(=O)NC(C)(C)C)[nH]c2c1CN1CCOCC1,inhibition,stronger effect = higher value,2.4% (inactive)
same,inhibition,[1],3%
Cc1ccc(S(=O)(=O)N2CCc3nc(N4CCOCC4)[nH]c(=O)c3CC2)cc1C,inhibition,,inactive
Cc1cc(C)c(S(=O)(=O)N2CCN(C)c3ccccc32)c(C)c1,inhibition,,inactive
O=S(=O)(Cc1ccccc1)Nc1cccc(-c2nnc(Cc3ccc4c(c3)OCO4)o2)c1,inhibition,stronger effect = higher value,46.9% (active)
same,inhibition,[1],17.2%
CCc1nnc(-c2nnc(NCc3ccc4c(c3)OCO4)c3ccccc23)o1,outcome,,inactive
same,inhibition,[1],3%
CCOC(=O)c1ccc(S(=O)(=O)Nc2cccc(-c3nnc(-c4ccccc4)o3)c2)cc1,inhibition,stronger effect = higher value,2.3% (inactive)
c1cnc(N2CCN(c3ncnc4nc[nH]c34)CC2)nc1,inhibition,stronger effect = higher value,0.6% (inactive)
O=C(CN1C(=O)CCCc2ccccc21)NCCc1ccco1,inhibition,,inactive
Cc1cc(-c2cc(C(=O)Nc3ccc(N4CCN(C)CC4)nc3)c3cnn(C(C)C)c3n2)c(C)o1,inhibition,stronger effect = higher value,98.2% (active)
same,inhibition,[1],95.9%
Cc1cc(-c2cc(C(=O)Nc3c(C)n(C)n(-c4ccccc4)c3=O)c3cnn(C(C)C)c3n2)c(C)o1,outcome,,inactive
same,inhibition,[1],2%
CC1CN(C(=O)c2cc(C3CC3)nc3c2cnn3C(C)C)CC(C)O1 (stereo not given),inhibition,,inactive
NC(=O)c1nonc1N,inhibition,,inactive
Cc1ccc(CNC(=O)c2cc(-c3ccc(C)c(C)c3)n(C3CCS(=O)(=O)C3)n2)cc1 (stereo not given),inhibition,,inactive
Cn1cc2c(n1)c(=O)n(Cc1ccccc1)c(=O)n2CC(=O)Nc1ccc2c(c1)OCCO2,inhibition,,inactive
Cn1cc2c(n1)c(=O)n(Cc1ccccc1)c(=O)n2CC(=O)Nc1cccc(F)c1,inhibition,stronger effect = higher value,62.8% (active)
same,inhibition,[1],30.6%
Cc1nc2c(c(=O)n1CC(=O)Nc1cccc(F)c1)CCN(Cc1ccccc1)C2,outcome,,inactive
same,inhibition,[1],12%
Brc1ccc(-c2nc(-c3ccc4c(c3)ncn4C3CCCC3)no2)o1,inhibition,,inactive
Cc1ccccc1NC(=O)c1c(C)oc2ncnc(N3CCCCC3)c12,inhibition,stronger effect = higher value,15.9% (inactive)
same,inhibition,[1],14.5%
Cc1ccc(C(=O)N2CCN(S(=O)(=O)N3CCN(C)CC3)CC2)o1,inhibition,,inactive
N=C1C(=C2Nc3ccccc3S2)CC(=O)N1C1CC1,outcome,,inactive
same,inhibition,[1],2.5%
COc1ccc(C(=O)N2c3ccccc3NC(=O)CC2C)cc1OC (stereo not given),outcome,,inactive
same,inhibition,[1],2.2%
COc1ccc(C)cc1N1C(=N)C(=C2Nc3ccccc3S2)C(c2ccccc2)C1=O (stereo not given),inhibition,stronger effect = higher value,96.7% (active)
same,inhibition,[1],90.2%
CCN(CC)CCCN1C(=O)C(O)=C(C(=O)c2cc3cccc(OC)c3o2)C1c1ccncc1 (stereo not given),inhibition,,inactive
CCOc1cc(C)ccc1NC(=O)N1CCC12CCC2,inhibition,,inactive
CCn1cc(CN2CCCN(C(=O)c3cc(C4CC4)on3)CC2)cn1,outcome,,inactive
same,inhibition,[1],1.1%
CCOc1ccc(C(=O)Nc2ccc3c(c2)N(C(C)C)C(=O)c2ccccc2O3)cc1,inhibition,stronger effect = higher value,33.8% (inactive)
same,inhibition,[1],18.7%
CN1C(=O)c2cc(NC(=O)c3ccc4c(c3)OCO4)ccc2N2CCN=C12,inhibition,stronger effect = higher value,31.6% (inactive)
same,inhibition,[1],11.7%
Cc1ccc(C(=O)Nc2ccc3c(c2)Oc2ccccc2C(=O)N3C)cc1,inhibition,stronger effect = higher value,96.8% (active)
same,inhibition,[1],90.3%
O=C(NCc1cccc(F)c1)C1CCCN(c2nc3ccccc3n3cccc23)C1 (stereo not given),outcome,,inactive
same,inhibition,[1],2.2%
CNC(=O)N1C[C@@H](CN(C)C)[C@@H](C2CCN(Cc3ccccn3)CC2)C1,inhibition,,inactive
CCCCNC(=O)Cn1c(=O)c2c(C)cc(C)nc2n(-c2ccccc2)c1=O,inhibition,stronger effect = higher value,4.4% (inactive)
Cc1ccc(-n2c(=O)c3c(cnn3C)n(CC(=O)Nc3ccccc3C)c2=O)cc1,inhibition,stronger effect = higher value,76.9% (active)
same,inhibition,[1],53.9%
Cc1ccccc1NC(=O)Cn1ccc2sccc2c1=O,inhibition,stronger effect = higher value,19.9% (inactive)

# Source: PubChem BioAssay AID1794835 (Parasite Biology Lab, Institute for Biomedicine and …, 2023)
